Measurements as given in PubChem BioAssay AID504332 (National Center for Advancing Translational Sciences (NCATS), 2011).
About 31,000 (8.9%) of roughly 350,000 compounds were called active. A call without a number means that no potency is given here. About 15% were inconclusive and are not listed. This excerpt belongs to a sample that is enriched for actives. A number with no mark means an inactive call. Calls come from the whole dose curve; as a rule, active = well fitted inhibition curve with a large enough effect; inconclusive = small, poorly fitted or top-dose-only effect; inactive = no such curve, though single readings can be large or run the other way.

These compounds were tested against Histone-lysine N-methyltransferase EHMT2 (Homo sapiens) (UniProt Q96KQ7) (assay: qHTS Assay for Inhibitors of Histone Lysine Methyltransferase G9a). Details: G9a H3K9 monomethylation, AlphaScreen, 2 h; series mostly up to 59 µM.
Summary of the method: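 AlphaScreen detection with an anti-monomethyl H3K9 antibody quantified product after a 2 h room-temperature reaction containing 500 nM biotinylated H3K9 peptide, 20 µM SAM and 20 nM enzyme, which had been preincubated 15 min with compound.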
Note: nearly all actives have a fitted effect of over 75% in size.
Potency is the fitted concentration of half-maximal effect.

Histone-lysine N-methyltransferase EHMT2 (Homo sapiens), sequence (Q96KQ7 913-1193 limits assumed): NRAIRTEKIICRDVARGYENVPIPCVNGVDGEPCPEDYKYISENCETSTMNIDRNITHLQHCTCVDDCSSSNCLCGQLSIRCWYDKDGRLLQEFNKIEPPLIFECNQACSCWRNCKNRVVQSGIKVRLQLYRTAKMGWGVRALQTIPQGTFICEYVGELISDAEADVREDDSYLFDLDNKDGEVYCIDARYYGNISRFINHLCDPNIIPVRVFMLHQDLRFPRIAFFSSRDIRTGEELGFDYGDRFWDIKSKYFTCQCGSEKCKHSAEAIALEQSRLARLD

Question: How did the Potency turn out when COc1ccc(NC(=O)CSc2nc3ccccc3[nH]2)cc1 was run?
Answer: inactive

Question: Which Potency does the source give for COc1ccc(Cc2nc3ccc(C(=O)NCc4ccc(OC)cc4OC)cc3o2)cc1 here?
Answer: inactive

Question: CC(CC(=O)N1CCN(c2ccccc2)CC1)S(=O)(=O)c1ccc2c(c1)NC(=O)CS2 (centres undefined) was tested. Which activity, negative = inhibition did it give?
Answer: -15.8% [at 102 µM]

Question: For COc1cccc(-n2cc3c(c2-c2ccccc2)c(=O)n(C)c(=O)n3C)c1, which Potency is on record?
Answer: 25.1 µM (active)

Question: Which Potency does the source give for Cc1noc(C)c1COc1ccccc1C(=O)N(C)CC(=O)Nc1cccc(F)c1 here?
Answer: inactive

Question: Which Potency does the source give for COc1ccc(NC(=O)CCN2CCCC2)c(OC)c1 here?
Answer: inactive

Question: For Cc1cccc(C)c1NC(=O)C1(C)c2cccc[n+]2CC(=O)N1Cc1cccs1 (centres undefined), which Potency is on record?
Answer: 14.1 µM (active)

Question: CCOc1ccc(OCC)c(NS(=O)(=O)c2ccc3[nH]c(=O)ccc3c2)c1 was tested. Which Potency did it give?
Answer: inactive

Question: How did the Potency turn out when CCN(CC)CCCNC(=O)c1cc2c(=O)[nH]c3ccc(C)cc3c2s1 was run?
Answer: inactive

Question: Which Potency does the source give for CCCCC(CC)CNC(=O)CCCCn1c(=O)[nH]c2ccsc2c1=O (centres undefined) here?
Answer: inactive

Question: With Cc1cccc(N2CCN(C(C)C(=O)N3CCc4ccccc43)CC2)c1C (centres undefined) as the compound, how does the Potency read?
Answer: inactive

Question: With O=C(CCC1CCCC1)N=C1SC2CS(=O)(=O)CC2N1Cc1ccccc1 (centres undefined) as the compound, how does the activity, negative = inhibition read?
Answer: 4.22% [at 102 µM]

Question: For COc1ccccc1N1CCN(C(CNC(=O)C(=O)NCc2ccc(C)cc2)c2cccnc2)CC1 (centres undefined), which Potency is on record?
Answer: inactive

Question: With O=C(Nc1ccc(C(=O)NCc2ccccc2Cl)cc1)C1=CSCCO1 as the compound, how does the Potency read?
Answer: inactive

Question: How did the activity, negative = inhibition turn out when Cc1cccc(CSc2nnc(NC(=O)CSc3nnc(C)s3)s2)c1 was run?
Answer: 15.2% [at 102 µM]

Question: Which Potency does the source give for Cc1cccc(-n2c(=O)c3c(c4cc(C)ccc4n3C)n(CC(=O)Nc3ccccc3Cl)c2=O)c1 here?
Answer: inactive

Question: How did the Potency turn out when O=S1(=O)CCN2C(=N1)SC1=C2CCN(Cc2ccccc2)C1 was run?
Answer: 20 µM (active)

Question: O=C1C(Cl)=C(N2CCOCC2)C(=O)N1c1ccccc1 was tested. Which activity, negative = inhibition did it give?
Answer: 3.23% [at 2.33 µM]

Question: For S=c1[nH]nc(-c2cccs2)n1/N=C/c1cccs1, which Potency is on record?
Answer: 1.26 µM (active)

Question: For O=S(=O)(c1ccc(Cl)cc1)c1nnn2c1nc(NC1CCCC1)c1sccc12, which Potency is on record?
Answer: inactive

Question: How did the Potency turn out when O=C(NCc1ccccc1)C(c1cccnc1)N(C(=O)c1csnn1)c1ccc(F)cc1 (centres undefined) was run?
Answer: inactive

Question: With CCc1c(C)nc(N)n2c(SCC(=O)NC3CCCCC3)nnc12 as the compound, how does the activity, negative = inhibition read?
Answer: -19.6% [at 102 µM]

Question: How did the Potency turn out when O=C(NCCc1ccccc1)c1ccc2c(c1)N(Cc1ccc(F)cc1)C(=O)c1ccccc1S2(=O)=O was run?
Answer: inactive

Question: Which Potency does the source give for Cc1ccc(N(CC(=O)NCC2CCCO2)C(=O)CNS(=O)(=O)c2ccc(Cl)cc2)cc1 (centres undefined) here?
Answer: 1 µM (active)

Question: Which Potency does the source give for Nc1nnnn1/N=C/c1cccs1 here?
Answer: inactive

Question: How did the Potency turn out when Cc1cc(C)cc(OCC(=O)Nc2c(C(=O)c3ccccc3)oc3ccccc23)c1 was run?
Answer: inactive

Question: For COc1ccccc1NS(=O)(=O)c1ccc(C(=O)N2CCN(c3ccccc3O)CC2)cc1, which Potency is on record?
Answer: 44.7 µM (active)

Question: Which Potency does the source give for CCOC(=O)CC1(NC(=O)c2cc(COc3cncc(Cl)c3)on2)CCCCC1 here?
Answer: inactive

Question: CCOCCCNCc1ccc(OCc2ccc(F)cc2)c(OC)c1 was tested. Which Potency did it give?
Answer: 7.08 µM (active)

Question: With c1ccc(-n2ncc(-c3nn[nH]n3)n2)cc1 as the compound, how does the Potency read?
Answer: 50.1 µM (active)

Question: Which Potency does the source give for O=C(COc1coc(CN2CCN(c3ccccc3)CC2)cc1=O)N1CCc2ccccc21 here?
Answer: inactive

Question: How did the Potency turn out when COc1ccc(N(Cc2cc3ccc(C)cc3[nH]c2=O)S(=O)(=O)c2ccccc2)cc1 was run?
Answer: inactive

Question: How did the Potency turn out when Cc1ccsc1/C=N/n1c(=S)[nH]nc(C)c1=O was run?
Answer: inactive

Question: Which Potency does the source give for CC(=O)NC(CC(=O)Nc1cccc(S(=O)(=O)N2CCCC2)c1)c1ccccc1 (centres undefined) here?
Answer: inactive

Question: Which Potency does the source give for Cc1cccc(OCCCC(=O)Nc2sc3c(c2C(N)=O)CCC(C)C3)c1 (centres undefined) here?
Answer: inactive

Question: CC(C)c1c(O)nc(SCCOc2ccc(Cl)cc2)[nH]c1=O was tested. Which activity, negative = inhibition did it give?
Answer: 4.44% [at 102 µM]

Question: How did the Potency turn out when CCOc1cccc2c1N[C@@H](c1ccc(C(=O)O)cc1)[C@H]1CC=C[C@@H]21 was run?
Answer: 4.47 µM (active)

Question: For CCc1ccccc1OCC(=O)Nc1ccc2c(c1)OCCO2, which activity, negative = inhibition is on record?
Answer: -6.66% [at 102 µM]

Question: COc1ccc2nc(N3CCN(C(=O)c4ccc([N+](=O)[O-])o4)CC3)sc2c1 was tested. Which Potency did it give?
Answer: inactive

Question: For O=C(N/N=C/c1ccc(OCc2ccccc2)cc1)c1ccc(O)cc1, which Potency is on record?
Answer: inactive

Question: Which Potency does the source give for COc1ccc(C2CC(c3cccs3)=NN2c2ccccc2)cc1 (centres undefined) here?
Answer: inactive

Question: How did the Potency turn out when O=C(NNS(=O)(=O)c1ccc(F)cc1)c1cnccn1 was run?
Answer: 10 µM (active)

Question: With CCCCn1c(N)c(N(CC)C(=O)c2ccc(N(C)S(=O)(=O)c3ccc(C)cc3)cc2)c(=O)[nH]c1=O as the compound, how does the activity, negative = inhibition read?
Answer: 8.91% [at 12.7 µM]

Question: O=C(NCCC1CCCCN1S(=O)(=O)c1cccs1)C(=O)Nc1ccc(F)cc1F (centres undefined) was tested. Which activity, negative = inhibition did it give?
Answer: -3.33% [at 0.501 µM]

Question: Which Potency does the source give for CCOc1ccc(CNC(=O)Cn2cc3c(n2)-c2c(oc(C(=O)N4CCCC4)c2C)CC3)cc1 here?
Answer: inactive

Question: For O=C(NN1C(=O)C2C3C=CC(O3)C2C1=O)c1ccncc1 (centres undefined), which Potency is on record?
Answer: 44.7 µM (active)

Question: Which Potency does the source give for COc1cccc(Cn2c(CNS(=O)(=O)c3ccc(Cl)s3)nc3cccnc32)c1 here?
Answer: inactive

Question: Which Potency does the source give for CCC(Sc1nnc(-c2ccc(OC)cc2)c(-c2ccc(OC)cc2)n1)C(=O)NC1CCCCC1 (centres undefined) here?
Answer: inactive

Question: For CCOc1ccccc1NC(=O)c1ccc2c(c1)CCN2S(=O)(=O)c1ccc(C)cc1, which Potency is on record?
Answer: inactive
